# According to ChEMBL document CHEMBL3433997, “St. Jude Leishmania screening dataset” (2016):
# Target: Hexose transporter 1 (Plasmodium falciparum) (UniProt O97467)
# Assay: ST_JUDE_LEISH: Cytotoxicity at 2uM final concentration against transgenic Leishmania Mexicana promastigotes LmPfHT that are glucose transport deficient and complemented with the Plasmodium falciparum hexose transporter. Activity is measured by DNA content using SYBR green in vitro
# Format: functional
row,SMILES,inhibition
1,CCC1(CC)NC(N)=NC(=N)N1OCc1ccc(Cl)c(Cl)c1,3.75%
2,CCCCc1ccc(C(=O)NC2CCN(C[C@H](O)c3ccnc4ccc(OC)cc34)CC2)cc1,65.3%
3,CC1CC(C)CN(CCCNc2ccc(C(=O)Nc3ccc(C(F)(F)F)cc3)cc2[N+](=O)[O-])C1 (stereo not given),0.64%
4,Cc1ccc(C)c(-n2c(SCC(=O)Nc3ccc(C(N)=O)cc3)nnc2-c2cccc(Cl)c2)c1,11.6%
5,CC1CN(c2ccc(NC(=O)c3ccsc3)cc2C(=O)N2CCN(Cc3ccc(C(C)(C)C)cc3)CC2)CC(C)O1 (stereo not given),1.1%
6,N#Cc1ccc2[nH]cc(CN3CCC4(CC3)CN(CCNCc3ccccc3)C(=O)O4)c2c1,4.4%
7,CN(C)CCCNc1ncnc2c1[nH]c1ccc(Br)cc12,2.41%
8,CC(C)CCN(Cc1cncn1Cc1ccccc1F)C(=O)c1cncc(-c2ccccc2)c1,5.35%
9,Cc1[nH]c2ccccc2c1C(=O)C(C)Sc1nnc(-c2ccccc2F)o1 (stereo not given),1.95%
10,Cc1cc(N[C@@H](CC(C)C)C(=O)NC2CCCC2)nc(NCC2CCCCC2)n1,3.89%
11,COc1cc(CCON2C(N)=NC(N)=NC2(C)C)cc(OC)c1OC,0.73%
12,CC(C)(C)NCC(O)COc1ccc(Cl)cc1C1=NNC(=O)CC1 (stereo not given),1.45%
13,CC(C)CN1CCCN(Cc2cccc(NC(=O)c3ccc(-c4ccccc4)cc3)c2)CC1,0.24%
14,COc1ccc(-c2ccc(NC(=O)c3ccc(F)cc3)cc2)cc1CN1CCCN(C)CC1,3.81%
15,O=C(Nc1cccc([N+](=O)[O-])c1)Nc1ccc(Cl)c(C(F)(F)F)c1,1.56%
16,CCOCCCn1c(=N)c(C(=O)NCc2ccc(OC)cc2)cc2c(=O)n3cccc(C)c3nc21,5.36%
17,Nc1c(Cl)cc(C(O)CNCCCCCOCCCc2ccc3ncccc3c2)cc1Cl (stereo not given),5.02%
18,COc1cc(Cc2cnc(N)nc2N)cc(OC)c1OCCNC(=O)[C@@H](N)CCC(=O)O,0%
19,CC1CCN(Cc2ccc(NC(=O)c3cc4ccc5cccnc5c4[nH]3)cc2)CC1,7.81%
20,Oc1ccc2nc(N3CCNCC3)nc(NCCCc3ccccc3)c2c1,-0.65%

row,SMILES,inhibition
1,CCOC(=O)c1ccc(NC(=O)Nc2cccc(-c3cccc(-c4nc5ccccc5[nH]4)c3)c2)cc1,7.84%
2,CCO[C@H]1CN[C@H](C#Cc2cc3c(Nc4ccc(OCc5cccc(F)c5)c(Cl)c4)ncnc3s2)C1,3.65%
3,O=C(Nc1ccc(-c2ccccc2)cc1)Nc1cccc(OCCN2CCCC2)c1,4.18%
4,CCCNCc1ccc(-c2ccc(CN(CC3CCCO3)C(=O)C3CC(=O)c4ccccc43)cc2)nc1 (stereo not given),3.74%
5,O=C(Nc1cccc(-c2ccc(CN3CCC(O)CC3)cc2)c1)c1ccc(Cl)cc1,3.64%
6,CC(C)(CNC(=O)C1CCN(CCOc2ccc(F)c(F)c2)CC1)c1nc(-c2ccc(Cl)c(O)c2)c(-c2ccncc2)[nH]1,4.16%
7,Cc1ccccc1CNC(=O)Nc1cccc(-c2csc(NC(=N)N)n2)c1,0.56%
8,COC(=O)c1ccc2nc(-c3ccc(C(=O)NC4CCN(Cc5ccccc5)CC4)s3)[nH]c2c1,10.5%
9,Cc1cccc(Nc2nccc(NCC(O)c3ccc(C(F)(F)F)cc3)n2)c1 (stereo not given),11.4%
10,CC(C)OC(=O)c1cccnc1SCC(=O)Nc1ccc(C(F)(F)F)cc1Cl,1.68%
11,Cc1ccoc1C(=O)Nc1cccc(-c2cccc(-c3nc4ccccc4[nH]3)c2)c1,6.56%
12,COc1ccc(C(=O)N[C@@H](CC(C)C)C(=O)NC2CC[C@@H](C)N(C(=O)Nc3ccc(Cl)cc3)CC2=O)cc1OCCN1CCOCC1 (stereo not given in full),3.66%
13,Cc1cccc2nc(-c3cccc(-c4cccc(NC(=O)C(C)CN5CCN(C)CC5)c4)c3)[nH]c12 (stereo not given),1.44%
14,COc1ccc(CCNC(=O)c2ccccc2O)cc1-c1ccc(C(C)(C)C)cc1,2.33%
15,Cc1cc(NC(=O)Nc2ccc(C#N)cc2)c2ccccc2n1,4.35%
16,O=C(/C=C/c1ccc(C(F)(F)F)cc1)NCCCCCN1CCN(C(=O)Nc2ccc(F)c(Cl)c2)CC1,2.52%
17,CCCCCCN(CCCCCC)CC(O)c1cc(-c2ccc(Cl)cc2)nc2c(C)cc(C)cc12 (stereo not given),6.85%
18,COc1ccc(NC(=O)Nc2nc3ccccc3s2)cc1N1CCN(C)CC1,4.98%
19,CC(=O)N[C@H](C(=O)Nc1ccc(-c2cccc(-c3nc4cccc(C)c4[nH]3)c2)cc1)C(C)C,3.2%
20,COCCOC(=O)C(=O)c1c(-c2ccccc2)c(-c2ccc(OC)c(OC)c2)c2c3cc(OC)c(OC)cc3ccn12,2.7%

# Target: Glucose transporter (Leishmania mexicana) (UniProt O61059)
# Assay: ST_JUDE_LEISH: Cytotoxicity at 2uM final concentration against transgenic Leishmania Mexicana promastigotes LmGT2 that are glucose transport deficient and complemented with the L. Mexicana glucose transporter 2. Activity is measured by DNA content using SYBR green in vitro
# Format: functional
row,SMILES,inhibition
1,CCC1(CC)NC(N)=NC(=N)N1OCc1ccc(Cl)c(Cl)c1,4.43%
2,CCCCc1ccc(C(=O)NC2CCN(C[C@H](O)c3ccnc4ccc(OC)cc34)CC2)cc1,76.8%
3,CC1CC(C)CN(CCCNc2ccc(C(=O)Nc3ccc(C(F)(F)F)cc3)cc2[N+](=O)[O-])C1 (stereo not given),1.47%
4,Cc1ccc(C)c(-n2c(SCC(=O)Nc3ccc(C(N)=O)cc3)nnc2-c2cccc(Cl)c2)c1,10.4%
5,CC1CN(c2ccc(NC(=O)c3ccsc3)cc2C(=O)N2CCN(Cc3ccc(C(C)(C)C)cc3)CC2)CC(C)O1 (stereo not given),0.3%
6,N#Cc1ccc2[nH]cc(CN3CCC4(CC3)CN(CCNCc3ccccc3)C(=O)O4)c2c1,-0.76%
7,CN(C)CCCNc1ncnc2c1[nH]c1ccc(Br)cc12,1.04%
8,CC(C)CCN(Cc1cncn1Cc1ccccc1F)C(=O)c1cncc(-c2ccccc2)c1,3.59%
9,Cc1[nH]c2ccccc2c1C(=O)C(C)Sc1nnc(-c2ccccc2F)o1 (stereo not given),3.81%
10,Cc1cc(N[C@@H](CC(C)C)C(=O)NC2CCCC2)nc(NCC2CCCCC2)n1,0.25%
11,COc1cc(CCON2C(N)=NC(N)=NC2(C)C)cc(OC)c1OC,1.04%
12,CC(C)(C)NCC(O)COc1ccc(Cl)cc1C1=NNC(=O)CC1 (stereo not given),0.82%
13,CC(C)CN1CCCN(Cc2cccc(NC(=O)c3ccc(-c4ccccc4)cc3)c2)CC1,-5.07%
14,COc1ccc(-c2ccc(NC(=O)c3ccc(F)cc3)cc2)cc1CN1CCCN(C)CC1,2.87%
15,O=C(Nc1cccc([N+](=O)[O-])c1)Nc1ccc(Cl)c(C(F)(F)F)c1,0.73%
16,CCOCCCn1c(=N)c(C(=O)NCc2ccc(OC)cc2)cc2c(=O)n3cccc(C)c3nc21,3.8%
17,Nc1c(Cl)cc(C(O)CNCCCCCOCCCc2ccc3ncccc3c2)cc1Cl (stereo not given),4.94%
18,COc1cc(Cc2cnc(N)nc2N)cc(OC)c1OCCNC(=O)[C@@H](N)CCC(=O)O,0.12%
19,CC1CCN(Cc2ccc(NC(=O)c3cc4ccc5cccnc5c4[nH]3)cc2)CC1,7.77%
20,Oc1ccc2nc(N3CCNCC3)nc(NCCCc3ccccc3)c2c1,0.5%

row,SMILES,inhibition
1,CCOC(=O)c1ccc(NC(=O)Nc2cccc(-c3cccc(-c4nc5ccccc5[nH]4)c3)c2)cc1,8.27%
2,CCO[C@H]1CN[C@H](C#Cc2cc3c(Nc4ccc(OCc5cccc(F)c5)c(Cl)c4)ncnc3s2)C1,3.03%
3,O=C(Nc1ccc(-c2ccccc2)cc1)Nc1cccc(OCCN2CCCC2)c1,4%
4,CCCNCc1ccc(-c2ccc(CN(CC3CCCO3)C(=O)C3CC(=O)c4ccccc43)cc2)nc1 (stereo not given),3.19%
5,O=C(Nc1cccc(-c2ccc(CN3CCC(O)CC3)cc2)c1)c1ccc(Cl)cc1,1.52%
6,CC(C)(CNC(=O)C1CCN(CCOc2ccc(F)c(F)c2)CC1)c1nc(-c2ccc(Cl)c(O)c2)c(-c2ccncc2)[nH]1,5.08%
7,Cc1ccccc1CNC(=O)Nc1cccc(-c2csc(NC(=N)N)n2)c1,4.51%
8,COC(=O)c1ccc2nc(-c3ccc(C(=O)NC4CCN(Cc5ccccc5)CC4)s3)[nH]c2c1,8.06%
9,Cc1cccc(Nc2nccc(NCC(O)c3ccc(C(F)(F)F)cc3)n2)c1 (stereo not given),2.83%
10,CC(C)OC(=O)c1cccnc1SCC(=O)Nc1ccc(C(F)(F)F)cc1Cl,3.79%
11,Cc1ccoc1C(=O)Nc1cccc(-c2cccc(-c3nc4ccccc4[nH]3)c2)c1,5.58%
12,COc1ccc(C(=O)N[C@@H](CC(C)C)C(=O)NC2CC[C@@H](C)N(C(=O)Nc3ccc(Cl)cc3)CC2=O)cc1OCCN1CCOCC1 (stereo not given in full),5.16%
13,Cc1cccc2nc(-c3cccc(-c4cccc(NC(=O)C(C)CN5CCN(C)CC5)c4)c3)[nH]c12 (stereo not given),5.8%
14,COc1ccc(CCNC(=O)c2ccccc2O)cc1-c1ccc(C(C)(C)C)cc1,3.39%
15,Cc1cc(NC(=O)Nc2ccc(C#N)cc2)c2ccccc2n1,0.95%
16,O=C(/C=C/c1ccc(C(F)(F)F)cc1)NCCCCCN1CCN(C(=O)Nc2ccc(F)c(Cl)c2)CC1,0.69%
17,CCCCCCN(CCCCCC)CC(O)c1cc(-c2ccc(Cl)cc2)nc2c(C)cc(C)cc12 (stereo not given),8.75%
18,COc1ccc(NC(=O)Nc2nc3ccccc3s2)cc1N1CCN(C)CC1,5.72%
19,CC(=O)N[C@H](C(=O)Nc1ccc(-c2cccc(-c3nc4cccc(C)c4[nH]3)c2)cc1)C(C)C,2.45%
20,COCCOC(=O)C(=O)c1c(-c2ccccc2)c(-c2ccc(OC)c(OC)c2)c2c3cc(OC)c(OC)cc3ccn12,1.72%
